Source: PubChem (several laboratories)
FadD28 FP inh – M. tuberculosis FadD28 bisubstrate binding inhibition | 360,000 compounds, 0.22% hits | FadD28 bisubstrate probe binding, fluorescence polarization | inhibition, % at 12.5 µM; in the data active = inhibition above about 8.5%, passing the limit was not always enough
Rv3671c inh – inhibitors of M. tuberculosis serine protease Rv3671c. P9WHR9. inhibition, % at 5.96 µM. 320,000 compounds, 0.048% hits. AID 2606; in the data active = inhibition above about 38%;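 also: extracellular domain of Rv3671c used as enzyme; 0% = enzyme with DMSO and 100% = no enzyme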
Target sequence (P9WHR9 whole entry, looked up, the tested form may be a part): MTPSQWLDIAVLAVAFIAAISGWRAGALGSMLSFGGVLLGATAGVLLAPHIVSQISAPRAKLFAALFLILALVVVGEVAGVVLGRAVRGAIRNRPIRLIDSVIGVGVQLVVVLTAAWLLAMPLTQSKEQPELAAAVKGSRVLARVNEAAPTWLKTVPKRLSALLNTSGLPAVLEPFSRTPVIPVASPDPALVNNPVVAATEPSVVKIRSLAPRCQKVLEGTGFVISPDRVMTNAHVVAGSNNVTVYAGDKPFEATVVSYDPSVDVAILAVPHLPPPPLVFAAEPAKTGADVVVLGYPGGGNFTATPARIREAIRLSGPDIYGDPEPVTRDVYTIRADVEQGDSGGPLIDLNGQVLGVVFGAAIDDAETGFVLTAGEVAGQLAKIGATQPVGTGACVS
UGM FP inh – inhibitors of M. tuberculosis UDP-galactopyranose mutase; AID 504406; inhibition, % at 10 µM; P9WIQ1; 320,000 compounds, 0.06% hits; purified UGM, fluorescence polarization probe displacement; in the data active = inhibition above about 10%, passing the limit was not always enough
Yp Topo-I inh – Y. pestis Topo-I inhibition via cleavage products | 360,000 compounds, 0.064% hits | Y. pestis Topo-I cleavage product accumulation, plate reader | activity, % at 10 µM | AID 504884; in the data active = activity above about 50%, passing the limit was not always enough
PfHsp40 rescue – rescue of PfHsp40-mediated yeast toxicity | S. cerevisiae expressing PfHsp40, growth rescue, ATP luminescence | growth rescue, % at 12.5 µM | 340,000 compounds, 0.68% hits | AID 504582; in the data active = growth rescue above about 28%, passing the limit was not always enough;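 also: yeast W303a lacking pdr1 and pdr3 grown in galactose medium; growth measured after three days at 30 °C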
Mtb bLac sens – beta-lactam sensitization of Mtb H37Rv; M. tuberculosis H37Rv growth with meropenem, percent inhibition; inhibition, % at 25 µM; 330,000 compounds, 0.27% hits; call rule not given here;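 also: growth measured after seven days incubation then overnight dye step; 0% = bacteria only wells and 100% = bacteria with antibiotic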
Numbers without * were called inactive. Sampled rows, rich in hits. Any-hit rate of the full collection: about 0.98%.

CCCN1CCN(C(=O)CCn2c(=O)c3cccn3c3cccnc32)CC1 was read as FadD28 FP inh -1.2, Rv3671c inh -6.6, UGM FP inh -1.0, Yp Topo-I inh -5.8, PfHsp40 rescue -0.2 and Mtb bLac sens 3.0.
Screening CCc1cc(-c2nnn(CCC3COCCO3)c2C(C)(C)O)ccc1-c1cn(CCc2c[nH]c3ccccc23)nn1 (configuration not stated) returned FadD28 FP inh 3.5 and Yp Topo-I inh 31.2.
`Cc1ccccc1Oc1ccc(-c2nc(N)nc(N)n2)cc1` gave FadD28 FP inh -6.0, Rv3671c inh 2.7, UGM FP inh 1.0, Yp Topo-I inh -0.3, PfHsp40 rescue 118.8* and Mtb bLac sens 0.5.
`CCN(CC)C(=O)c1cccc(-c2csc(C(O)(c3ccccc3)C(F)(F)F)n2)c1` (configuration not stated) gave FadD28 FP inh -20.7 and Yp Topo-I inh 10.9.
Screening C=CCc1ccc(O)c(-c2ccc(O)c(CC=C)c2)c1 returned FadD28 FP inh -2.5, Rv3671c inh 1.0, UGM FP inh 1.6, Yp Topo-I inh -8.7, PfHsp40 rescue 233.1* and Mtb bLac sens -1.5.
`Nc1nc(CSc2n[nH]c(-c3ccccc3)n2)nc(Nc2ccccc2)n1` gave FadD28 FP inh -3.2, Rv3671c inh -9.4, UGM FP inh -1.6, Yp Topo-I inh -0.8, PfHsp40 rescue 68.2* and Mtb bLac sens -2.1.
`c1ccc(-c2cc3nc(NCc4cccs4)nc(NCc4ccc5occc5c4)c3s2)cc1` gave FadD28 FP inh -0.1 and Yp Topo-I inh 1.3.
`Nc1nnc(SCCCOc2ccc(F)cc2)s1` gave FadD28 FP inh 12.9*, Rv3671c inh -5.0, UGM FP inh 2.4, Yp Topo-I inh 7.6, PfHsp40 rescue 0.2 and Mtb bLac sens 4.2.
Screening CCn1c2ccccc2c2nc3cc(C(=O)O)ccc3nc21 returned FadD28 FP inh -7.5, Yp Topo-I inh 0.7 and PfHsp40 rescue inconclusive.
For Oc1c(Br)cc(Br)c2cccnc12 the results were FadD28 FP inh -2.8, Yp Topo-I inh 1.2 and PfHsp40 rescue 148.5*.
`O=C(c1cc(-c2ccc(Br)cc2)nc2ccccc12)N1CCN(c2ccccc2O)CC1` gave FadD28 FP inh -0.2, Rv3671c inh -3.0, UGM FP inh 1.3, Yp Topo-I inh 14.6, PfHsp40 rescue -2.2 and Mtb bLac sens -4.3.
`NC(=O)c1cc(-c2csc(NCCc3ccccc3)n2)ccc1O` gave FadD28 FP inh 14.8*, Rv3671c inh 14.8, UGM FP inh 1.9, Yp Topo-I inh 0.9, PfHsp40 rescue 0.4 and Mtb bLac sens 3.1.
`CCOC(=O)c1c(-c2ccccc2)oc2ccc(OCC)cc12` gave FadD28 FP inh -2.7, Rv3671c inh -5.9, UGM FP inh 0.2, Yp Topo-I inh 15.3, PfHsp40 rescue -0.2 and Mtb bLac sens 77.5.
C/C(=N\Nc1nccnc1Cl)c1c(F)c(F)c(F)c(F)c1F was read as FadD28 FP inh 0.4, Rv3671c inh 3.0, UGM FP inh -2.1, Yp Topo-I inh 11.8, PfHsp40 rescue 58.6* and Mtb bLac sens 0.8.
`O=C(CSc1ccc(-c2nc3ccccc3[nH]2)cn1)Nc1ccc2c(c1)OCCO2` gave FadD28 FP inh -2.6, Rv3671c inh -16.3, UGM FP inh 0.2, Yp Topo-I inh 5.1, PfHsp40 rescue -0.9 and Mtb bLac sens 5.0.
For CC(=O)c1c(C(C)=O)c(C)n(-c2cccc([N+](=O)[O-])c2)c1C the results were FadD28 FP inh -3.0, Rv3671c inh 0.0, Yp Topo-I inh 0.7, PfHsp40 rescue -2.1 and Mtb bLac sens -0.4.
CCOC(=O)C1=C[C@@H](c2ccccc2)N(S(=O)(=O)c2ccc(C)cc2)[C@H]1c1ccc(OC)cc1 was read as FadD28 FP inh -0.8.
`NS(=O)(=O)c1cccc(NS(=O)(=O)c2ccc(/C=C/C(=O)OCC(=O)c3ccccc3)cc2)c1` gave FadD28 FP inh 10.4*, Rv3671c inh -17.0, UGM FP inh 1.0, Yp Topo-I inh -0.4, PfHsp40 rescue 0.5 and Mtb bLac sens 8.0.
`N=c1oc2ccccc2cc1-c1nc(-c2ccc(Cl)cc2)cs1` gave FadD28 FP inh -1.4, Rv3671c inh 0.6, UGM FP inh 3.0, Yp Topo-I inh 5.5, PfHsp40 rescue 86.0* and Mtb bLac sens 5.9.
Screening Cc1ccccc1/C=N/Nc1nc2ccccc2[nH]1 returned FadD28 FP inh 0.7, Rv3671c inh 8.3, UGM FP inh 0.3, Yp Topo-I inh 1.8 and Mtb bLac sens 64.5.
